Bioassay records deposited in PubChem by National Center for Advancing Translational Sciences (NCATS).
Rows were chosen to be rich in hits. Some 8% of all compounds tested hit in one or more screens of this group.
TSHR antag – Antagonists of the Thyroid Stimulating Hormone Receptor: HTS campaign; AID 504810, 2011; activity change, negative = inhibition, % at 11.5 µM; TSHR-expressing cells, TSH-stimulated cAMP HTRF, 2 h; hits give low values; 330,000 tested, 0.2% active; Thyrotropin receptor (Homo sapiens), P16473;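 active = activity change below a set negative limit, meaning inhibition stronger than a set level, cut at about -70% in these data; inconclusive = activity change between two set negative limits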
Target sequence (P16473 whole entry, looked up): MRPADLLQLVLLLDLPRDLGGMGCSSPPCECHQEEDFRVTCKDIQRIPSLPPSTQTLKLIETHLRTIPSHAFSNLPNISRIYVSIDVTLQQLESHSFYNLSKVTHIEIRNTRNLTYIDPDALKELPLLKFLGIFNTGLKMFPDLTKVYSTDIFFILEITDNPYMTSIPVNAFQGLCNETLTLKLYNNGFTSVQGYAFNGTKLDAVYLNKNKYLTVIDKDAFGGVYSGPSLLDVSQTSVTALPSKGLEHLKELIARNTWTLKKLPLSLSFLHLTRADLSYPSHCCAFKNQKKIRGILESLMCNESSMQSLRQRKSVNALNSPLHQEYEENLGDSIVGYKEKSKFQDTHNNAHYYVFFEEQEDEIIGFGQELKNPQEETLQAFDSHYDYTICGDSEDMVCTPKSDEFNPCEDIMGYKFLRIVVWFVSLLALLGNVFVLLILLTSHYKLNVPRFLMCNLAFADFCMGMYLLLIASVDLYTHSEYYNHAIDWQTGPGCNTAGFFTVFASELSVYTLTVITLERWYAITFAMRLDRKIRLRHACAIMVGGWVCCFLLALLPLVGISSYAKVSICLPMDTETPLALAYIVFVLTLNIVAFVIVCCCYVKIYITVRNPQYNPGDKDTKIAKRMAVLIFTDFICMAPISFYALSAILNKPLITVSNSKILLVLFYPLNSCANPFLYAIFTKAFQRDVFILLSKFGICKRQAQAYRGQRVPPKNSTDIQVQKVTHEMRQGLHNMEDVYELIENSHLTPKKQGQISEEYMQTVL
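Cell-based HTRF cAMP assay; TSHR cells + compound, TSH EC80 (4nM final), 2 h, 37 deg C. Lysis with anti-cAMP cryptate and cAMP-d2, 30 min RT, read 665/620 nm.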
RORg inh – qHTS for inhibitors of ROR gamma transcriptional activity; Drosophila S2 Gal4-RORgamma UAS-luciferase reporter, 20 h; Potency, µM (doses to about 53.6 µM), actives largely listed as inhibitors; 310,000 tested, 5.4% active; Nuclear receptor ROR-gamma (Mus musculus), P51450; note: nearly all actives have a fitted effect of over 60% in size
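Using a luciferase readout, inhibitors were identified by reduced reporter activity in Drosophila cells coexpressing a copper-inducible Gal4–ROR gamma fusion and UAS-driven Photinus luciferase, incubated 20 hr after 700 uM copper sulfate.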
Gal4-VP16 FLuc – VP16 counterscreen qHTS for inhibitors of ROR gamma transcriptional activity; Drosophila S2 Gal4-VP16 UAS-luciferase, luminescence, 20 h; Potency, µM (doses to about 53.6 µM), most hits filed as inhibitors; 310,000 tested, 3.5% active; AID 2546, 2010;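 note: Gal4-VP16 expression switched on by copper sulfate through the metallothionein promoter; nearly all actives have a fitted effect of over 50% in size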
ELG1 DNA repair – qHTS screen for small molecules that inhibit ELG1-dependent DNA repair in human embryonic kidney (HEK293T) cells expressing luciferase-tagged ELG1; AID 504467, 2011; Potency, µM (top dose mostly 46.1 µM), usual class: inhibitors; HEK293T ELG1-luciferase reporter, luminescence, 16 h; DNA damage induced by 5-fluorouridine; 330,000 tested, 2.3% active; note: nearly all actives have a fitted effect of over 55% in size
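DMSO vehicle served as the neutral condition. Each well held 2,000 cells given 5-fluorouridine plus compound; after 16 hr at 37 °C/5% CO2, ONE-Glo was added and luciferase measured 30 min later.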
FBPA coupling cs – qHTS Assay for Inhibitors of Fructose-1,6-bisphosphate Aldolase from Giardia Lamblia: Coupling assay counterscreen. coupling enzyme system counterscreen, AmpLite Red fluorescence. activity change, negative = inhibition, % at 58.2 µM, hits read low. 290,000 tested, 0.67% active. AID 2472, 2010; in the data active = activity change below about -30%
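Compounds tested against the coupling enzymes alone at 57.5 uM final; readout was AmpLite Red fluorescence (525/598 nm) after 20 min at RT.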
Hits are given with their value; 0 = inactive; ? = inconclusive; - = no result shown; [ ] = remark or other dose. Unless noted, calls come from the whole dose curve; as a rule, active = well fitted curve in the direction sought with a large enough effect; inconclusive = small, poorly fitted or top-dose-only effect, or another doubt; inactive = no such curve, though single readings can be large; an effect the other way counts as inactive or inconclusive.

SMILES | TSHR antag | RORg inh | Gal4-VP16 FLuc | ELG1 DNA repair | FBPA coupling cs
CN1CCN(c2ccccc2NC(=O)c2ccc([N+](=O)[O-])o2)CC1 | 0 | ? | ? | 9.2µM | -
O=C(CCc1ccccc1)NC(c1cccs1)c1cc(Cl)c2cccnc2c1O (stereo unspecified) | 0 | 0.63µM | 0.79µM | ? | 0
COc1cc(C(=O)Oc2ccccc2/C=N/NC(=O)c2ccc(Cl)cc2)cc(OC)c1OC | 0 | 6.3µM | 11µM | 0 | 0
Cc1nc([N+](=O)[O-])c(Br)n1CC(=O)c1cccc([N+](=O)[O-])c1 | 0 | 0 | 0 | 0 | 0
CCN(CC)c1ccc(/C=C2\SC(=O)N(C(C)C)C2=O)o1 | 0 | 3.55µM | 4.47µM | ? | 0
Cc1ccn2cc(CSc3ccccc3N)nc2c1 | 0 | 13µM | 0 | ? | 0
CCN(CC)c1ccc(CNc2nc3ccccc3n2CCN2CCCCC2)cc1 | 0 | 8.9µM | ? | 0 | 0
O=C(Nc1ccc(N2CCOCC2)cc1)c1ccc(Cl)c(S(=O)(=O)N2CCCC2)c1 | 0 | - | - | ? | -
NC(=O)c1ccc(SCC(=O)OCC(=O)NCC2CCCCC2)c([N+](=O)[O-])c1 | 0 | - | - | 0 | -
COc1ccccc1C(C)NC(=O)c1cc(=O)[nH]c2ccccc12 (stereo unspecified) | 0 | 0 | 0 | 0 | 0
CC(=O)Nc1ccc(C(=O)Nc2ccc3c(c2)OCO3)cc1 | 0 | ? | 0 | ? | 0
CC1(c2ccccc2)NC(=O)N(CC(=O)NNC(=O)c2cccc(Cl)c2)C1=O (stereo unspecified) | 0 | - | - | 0 | -
CCOc1ccc(-n2c(-c3ccccc3)c[n+]3c2CCCCC3)cc1 | 0 | ? | 3.5µM | ? | 0
COc1ccc(OC)c(NC(=O)C2CCC(CNc3c(N4CCC(C)CC4)c(=O)c3=O)CC2)c1 (stereo unspecified) | 0 | 0.79µM | 0 | ? | 0
NNc1nc2c(Cl)ccc(Cl)c2s1 | 0 | 11.2µM | 17.8µM | 0 | 0
Cc1cccc(NC(=S)N/N=C/c2ccc3c(c2)OCO3)c1 | 0 | 0 | 0 | 0 | 0
Cc1[nH]n(C(N)=S)c(=O)c1N=Nc1cc(-c2ccc(Br)cc2)[nH]n1 | 0 | 1.58µM | 0 | ? | 0
COc1cc([N+](=O)[O-])ccc1N/C=C/C(=O)c1cccs1 | 0 | 8.9µM | 8.9µM | ? | 0
CC1=NN(c2ccccc2)C(=O)C1C=Nc1ccccc1O (stereo unspecified) | 0 | 2µM | 4.5µM | ? | 0
Cc1nnc(SC(C)C(=O)N2CCc3ccccc32)s1 (stereo unspecified) | 0 | 0 | 0 | 0 | 0
CC(C)(C)c1ccc(C(=O)c2c[nH]c(C(=O)NCc3ccco3)c2)cc1 | 0 | ? | 13µM | ? | 0
COCc1c(C(=O)OCC(=O)c2c(N)n(CC(C)C)c(=O)n(C)c2=O)oc2ccccc12 | 0 | 0 | 0 | ? | 0
CC(C)(C)NS(=O)(=O)c1ccc(NC(=O)c2cc(-c3ccccc3)nc3ccccc23)cc1 | 0 | 0 | 0 | 23µM | 0
COc1ccc(-c2cc(C(=O)c3c(N)n(C)c(=O)n(C)c3=O)c3ccccc3n2)cc1 | 0 | 14µM | 11µM | ? | 0
COc1ccc(/C=N/NC(=O)c2ccc(Br)cc2)c(OC)c1 | 0 | 11µM | 0 | 0 | 0
SMILES | TSHR antag | RORg inh | Gal4-VP16 FLuc | ELG1 DNA repair | FBPA coupling cs
CCOC(=O)C1(CCc2ccccc2)CCN(C(=O)[C@@H]2C[C@@H](C)NC(=S)N2)CC1 | 0 | 11µM | ? | 0 | 0
CCC(C)c1cc([N+](=O)[O-])cc([N+](=O)[O-])c1OC(C)=O (stereo unspecified) | - | 0 | 0 | - | 0
CC1CCN(CCCn2c(=S)[nH]c3c(sc4ccc([N+](=O)[O-])cc43)c2=O)CC1 | 0 | 0 | 0 | 0 | 0
CNC[C@H]1Oc2ccc(NC(=O)Cc3cn(C)c4ccccc34)cc2CC(=O)N([C@@H](C)CO)C[C@H]1C | 0 | - | - | 0 | -
COc1ccc(C)cc1S(=O)(=O)N1c2ccc(C)cc2C2CN(C)CCC21 (stereo unspecified) | 0 | - | - | 0 | -
CCCCc1nc2c(c3c1C[C@H](C)OC3)CN(C(=O)N[C@@H](C)c1ccccc1)CC2 | - | - | - | - | 0
CC1(C)Cc2c(sc3nc(=S)[nH]c(N)c23)CO1 | 0 | ? | 18µM | 0 | 0
CCN(CC)S(=O)(=O)c1ccc(/C=C/C(=O)OCC(=O)Nc2ccc(S(N)(=O)=O)cc2)cc1 | 0 | 0 | 0 | 0 | -46
N[C@H](CCC(=O)NCC(=O)O)C(=O)O | - | 0 | 0 | - | 0
Cc1ccc(N2C(=O)C3C4C=CC(CNC(=S)N5CCN(c6cccc(C)c6)C(C)C5)(O4)C3C2=O)cc1 (stereo unspecified) | 0 | 8.9µM | ? | 0 | 0
COc1ccc(CNC(=O)CN(C(=O)c2csnn2)c2cccc(C(C)=O)c2)cc1 | 0 | 0 | 0 | 0 | 0
CCN(CC(=O)Nc1ccc(OC)cc1)CC(=O)Nc1sc2c(c1C(=O)OC)CCCC2 | 0 | - | - | ? | -
O=C(COCC(=O)Nc1cccc(C(F)(F)F)c1)Nc1cccc(C(F)(F)F)c1 | 0 | 22.4µM | ? | 0 | 0
O=C(NC(=S)Nc1cccc(Cl)c1Cl)C1CC1 | 0 | 2.51µM | 4.47µM | ? | 0
C=CCn1c(-c2cnn(-c3ccccc3)c2N)n[nH]c1=S | 0 | ? | 0 | ? | 0
Cc1cc(OCc2cc(C(=O)N(C)C3CCOC3)no2)cc(C)c1Cl (stereo unspecified) | 0 | 0 | 0 | ? | -
CCSc1nnc2n1C(C)(C)Cc1ccccc1-2 | 0 | 0 | 0 | 0 | 0
COC(=O)[C@H](Cc1ccccc1)NC(=O)O[C@@H]1C(=O)c2cc(Br)ccc2O[C@H]1c1ccc2c(c1)OCO2 | - | 0 | 0 | - | 0
CCOC(=O)C1OC1C(=O)N[C@@H](CC(C)C)C(=O)NCCC(C)C (stereo partly specified) | - | 0 | 0 | - | 0
C[N+]12CCCC[C@@H]1CCC(=C(c1cccs1)c1cccs1)C2 (stereo partly specified) | - | 0 | 0 | - | -
CS(=O)(=O)N1CCN(c2ccccc2NC(=O)c2ccc3ccccc3c2)CC1 | 0 | 0 | 0 | 12µM | 0
COC(=O)N=Nc1c(O)[nH]c2ccc(Br)cc12 | 0 | 0 | 0 | 0 | 0
Cc1ccc(S(=O)(=O)NCC2CCCO2)cc1 (stereo unspecified) | 0 | 0 | 0 | 0 | 0
Cn1c(N)c(C(=O)CSc2nc(C3CC3)n(-c3ccccc3)n2)c(=O)[nH]c1=O | 0 | - | - | 0 | -
Cc1cccc(NC(=S)N2CCN(c3ccccn3)CC2)c1 | 0 | ? | ? | 0 | 0
Cc1cc(O)c(NC(=S)NC(=O)c2ccc(-c3ccc(Cl)cc3)o2)cc1C | 0 | 3.16µM | 5.01µM | 0 | 0
O=C(O)CCNc1cc(N2CCN(C(=O)c3ccco3)CC2)c2noc3c2c1C(=O)c1ccccc1-3 | 0 | 0 | 0 | 0 | 0
O=C1CC(SCc2nc3ccccc3[nH]2)C(=O)N1c1ccc(F)cc1 (stereo unspecified) | 0 | ? | ? | 0 | 0
